Data on 18 molecules can be found in PubChem BioAssay.

Unmarked numbers belong to inactive results. For part of these data: Entries with a potency or affinity are not part of this list. Calls of active or inactive are those of the source. Unless noted, no rule for the calls is given here.

Test [1] is described as follows: antimalarial activity against Dd2 strain (AID 2302;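 active = growth inhibition above 50% at the single 2 µM test dose, taken to imply half-maximal potency below 2 µM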;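 also: 0% = DMSO untreated growth and 100% = chloroquine plus artemisinin killed control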). The following applies: P. falciparum Dd2 in RBCs, LDH growth readout, 72 h; at 2 µM; active compounds read high.
Test [2] in a line: HepG2 cytotoxicity, primary screen, cytotoxicity control for P. falciparum antimalarial project, cell-based, ATP luminescence (AID 2303;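 active = inhibition above 50%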;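 also: 0% = DMSO wells and 100% = digitonin-killed cells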). The following applies: HepG2 viability, 24-48 h, at 10 µM, active compounds read high.
Test [3] deals with L-lactate dehydrogenase (Plasmodium falciparum (isolate CDC / Honduras)) (UniProt Q27743). The experiment in a line: PfLDH activity inhibition – cell lysate, 3D7 strain, counter-screen for P. falciparum growth inhibition project (AID 2304).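 Also: 0% = vehicle and 100% = reference inhibitor.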 The conditions noted are these: P. falciparum 3D7 crude extract, LDH APAD/NBT absorbance; at 2 µM; active compounds read high.
Test [4] is described as follows: inhibition of 3D7 malaria parasite growth – strain 3D7 (AID 2306).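 Also: 0% = DMSO wells and 100% = chloroquine plus artemisinin control wells.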 The conditions noted are these: P. falciparum 3D7 erythrocytic growth, LDH absorbance, 72 h; at 2 µM; active compounds read high.
The target of test [5] is Calcium-dependent protein kinase 1 (Plasmodium falciparum (isolate 3D7)) (UniProt P62344). The experiment in a line: PfCDPK1 kinase inhibitors, biochemical, TCAMS library (AID 1159585; cut-off not given, nearly all actives have IC50 up to about 0.98 µM;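 also: inhibitors leave more ATP so luminescence rises with inhibition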). The following applies: recombinant PfCDPK1, Kinase-Glo ATP depletion luminescence. (In general: Kinase-Glo measures the ATP left after a reaction by luminescence.)
Test [6] deals with Plasmodium falciparum protein kinase 6 (PK6, PF3D7_1337100) (UniProt Q8IDW1). The test can be described thus: PfPK6 kinase inhibitors, biochemical, TCAMS library (AID 1159586). The conditions noted are these: recombinant PfPK6, Kinase-Glo ATP depletion luminescence.
Test [7] addresses Protein kinase 7 (PK7), Plasmodium falciparum 3D7 (PF3D7_0213400) (UniProt Q7YTF7). The experiment in a line: inhibition of Plasmodium PK7 catalytic activity – biochemical, TCAMS antimalarial set, Kinase-Glo luminescence (AID 1159587). The following applies: recombinant PfPK7, Kinase-Glo ATP depletion luminescence.
For test [8], the target named is Calcium-dependent protein kinase 4 (Plasmodium falciparum (isolate 3D7)) (UniProt Q8IBS5). The test can be described thus: PfCDPK4 kinase inhibitors, biochemical, TCAMS library (AID 1159588; cut-off not given, nearly all actives have IC50 up to about 0.91 µM). The conditions noted are these: recombinant PfCDPK4, Kinase-Glo ATP depletion luminescence.
Chain of Calcium-dependent protein kinase 4 (Plasmodium falciparum (isolate 3D7)) (Q8IBS5 whole entry, looked up): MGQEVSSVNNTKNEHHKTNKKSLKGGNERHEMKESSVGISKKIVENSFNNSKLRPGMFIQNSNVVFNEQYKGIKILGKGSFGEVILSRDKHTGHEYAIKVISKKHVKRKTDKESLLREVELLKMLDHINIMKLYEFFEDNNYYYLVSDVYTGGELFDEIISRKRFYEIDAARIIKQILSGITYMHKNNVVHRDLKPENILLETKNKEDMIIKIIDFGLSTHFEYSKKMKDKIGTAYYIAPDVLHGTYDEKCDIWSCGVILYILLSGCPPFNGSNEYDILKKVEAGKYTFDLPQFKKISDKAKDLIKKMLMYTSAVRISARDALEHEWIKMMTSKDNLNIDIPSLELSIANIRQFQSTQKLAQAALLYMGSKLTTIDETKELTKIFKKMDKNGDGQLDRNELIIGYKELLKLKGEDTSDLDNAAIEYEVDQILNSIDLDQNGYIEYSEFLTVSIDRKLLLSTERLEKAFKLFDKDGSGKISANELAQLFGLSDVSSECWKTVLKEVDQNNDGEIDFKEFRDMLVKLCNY

Chain of Calcium-dependent protein kinase 1 (Plasmodium falciparum (isolate 3D7)) (P62344 whole entry, looked up): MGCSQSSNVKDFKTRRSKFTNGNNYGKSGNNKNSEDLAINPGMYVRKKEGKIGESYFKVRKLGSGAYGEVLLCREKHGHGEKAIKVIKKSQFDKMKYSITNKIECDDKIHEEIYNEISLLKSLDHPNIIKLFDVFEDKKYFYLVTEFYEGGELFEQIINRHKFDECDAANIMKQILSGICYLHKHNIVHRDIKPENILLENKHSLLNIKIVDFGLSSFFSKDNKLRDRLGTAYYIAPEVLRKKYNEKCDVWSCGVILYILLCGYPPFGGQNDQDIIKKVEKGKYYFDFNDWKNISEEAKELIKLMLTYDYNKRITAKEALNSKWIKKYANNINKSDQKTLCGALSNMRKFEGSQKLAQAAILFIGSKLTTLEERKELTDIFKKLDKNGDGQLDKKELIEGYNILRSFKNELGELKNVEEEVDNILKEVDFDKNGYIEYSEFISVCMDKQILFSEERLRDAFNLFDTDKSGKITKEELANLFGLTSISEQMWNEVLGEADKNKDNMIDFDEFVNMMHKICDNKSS
Chain of Protein kinase 7 (PK7), Plasmodium falciparum 3D7 (PF3D7_0213400) (Q7YTF7 1-343): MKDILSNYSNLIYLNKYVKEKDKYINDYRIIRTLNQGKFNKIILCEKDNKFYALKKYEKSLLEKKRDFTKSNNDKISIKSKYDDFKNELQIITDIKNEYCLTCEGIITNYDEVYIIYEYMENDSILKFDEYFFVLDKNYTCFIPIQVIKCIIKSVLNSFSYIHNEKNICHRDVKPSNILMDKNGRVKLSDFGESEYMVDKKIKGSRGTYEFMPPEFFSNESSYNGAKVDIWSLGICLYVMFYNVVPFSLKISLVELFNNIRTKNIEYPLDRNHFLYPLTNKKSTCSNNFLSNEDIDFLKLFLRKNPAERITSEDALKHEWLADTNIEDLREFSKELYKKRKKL
Chain of Plasmodium falciparum protein kinase 6 (PK6, PF3D7_1337100) (Q8IDW1 1-305): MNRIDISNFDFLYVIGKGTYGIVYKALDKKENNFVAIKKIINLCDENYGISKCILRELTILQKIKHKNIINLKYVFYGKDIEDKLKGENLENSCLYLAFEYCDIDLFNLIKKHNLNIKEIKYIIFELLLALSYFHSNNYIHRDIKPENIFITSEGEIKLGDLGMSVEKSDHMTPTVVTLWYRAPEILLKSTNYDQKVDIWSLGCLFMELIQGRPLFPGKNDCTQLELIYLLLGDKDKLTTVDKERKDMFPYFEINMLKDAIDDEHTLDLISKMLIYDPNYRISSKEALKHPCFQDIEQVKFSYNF
Chain of L-lactate dehydrogenase (Plasmodium falciparum (isolate CDC / Honduras)) (Q27743 whole entry, looked up): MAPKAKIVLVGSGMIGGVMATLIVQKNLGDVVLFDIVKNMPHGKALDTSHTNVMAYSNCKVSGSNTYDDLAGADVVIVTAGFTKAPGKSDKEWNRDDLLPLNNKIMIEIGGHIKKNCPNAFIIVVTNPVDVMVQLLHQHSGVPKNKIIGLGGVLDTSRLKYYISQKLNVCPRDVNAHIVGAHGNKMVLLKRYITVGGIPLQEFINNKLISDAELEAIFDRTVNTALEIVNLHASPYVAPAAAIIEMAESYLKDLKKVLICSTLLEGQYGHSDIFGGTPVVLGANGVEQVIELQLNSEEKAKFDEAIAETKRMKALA

Consider `C1=CN(Cc2ccccc2)C=CC1=C1C=Nc2ccccc21`, for which the growth inhibition in test [1] was 69% (active); in test [4] it was 90% (active). Further, the inhibition in test [2] was 8%; in test [3], -3%. In addition, the result in test [5], in test [6], in test [7] and in test [8] was inactive.

On to `Cn1c(NC2CCN(CC3CCN(C(=O)/C=C/c4ccc(Cl)c(Cl)c4)CC3)CC2)nc2ccccc21`, for which the growth inhibition was 100% (active) in test [1] and 101% (active) in test [4]. Moreover, the figures for the inhibition in test [2] and in test [3] were 99% (active) and 3%, respectively. In addition, the outcome in test [5], in test [6], in test [7] and in test [8] was inactive.

In the case of `CC(CN1CCN(C)CC1)C(=O)Nc1cccc(-c2ccc(-c3nc4ccccc4[nH]3)s2)c1` (centres undefined), the growth inhibition in test [1] was 59% (active); in test [4], 97% (active). For the same molecule, the inhibition in test [2] and in test [3] was 2% throughout. Further, the outcome in test [5], in test [6], in test [7] and in test [8] was inactive.

Turning to `Cc1cnc(C(=O)Nc2cccc(-c3cccc(-c4nc5c(C)cccc5[nH]4)c3)c2)cn1`, the growth inhibition is 45% in test [1] and 99% (active) in test [4]. For the same molecule, the inhibition is 15% in test [2] and -1% in test [3]. The result in test [5], in test [6], in test [7] and in test [8] was inactive.

Turning to `Cc1cc(N2C(N)=NC(N)=NC2(C)C)ccc1Cl`, the growth inhibition is -2% in test [1] and 95% (active) in test [4]. Moreover, the inhibition was 66% (active) in test [2] and -5% in test [3]. The outcome in test [5], in test [6], in test [7] and in test [8] was inactive.

Regarding `CN1CCC(C(=O)N(Cc2ccc(-c3ccc(CNCCc4ccc(S(C)(=O)=O)cc4)cn3)cc2)Cc2ccc3c(c2)OCO3)CC1`, the growth inhibition is 51% (active) in test [1] and 91% (active) in test [4]. In addition, the inhibition in test [2] was 16%; in test [3], -3%. For the same molecule, the outcome in test [5], in test [6], in test [7] and in test [8] was inactive.

Turning to `CC(C)COc1ccc(Cl)cc1Cc1nc(-c2nc3ccc(CN4CCN(C)CC4)cc3[nH]2)co1`, the growth inhibition in test [1] was 57% (active); in test [4], 101% (active). The inhibition in test [2] was 5%; in test [3] it was 7%. Also, the result in test [5], in test [6], in test [7] and in test [8] was inactive.

For the molecule `COc1ccc2cc(C(=O)NC3CCC(CCN4CCc5cc(C#N)ccc5C4)CC3)[nH]c2c1` (centres undefined), the figures for the growth inhibition in test [1] and in test [4] were -1% and 88% (active), respectively. Further, the inhibition in test [2] was 9%; in test [3], -10%. Besides, the outcome in test [5], in test [6], in test [7] and in test [8] was inactive.

As for `COc1ccc2nccc([C@@H](O)CN3CCC(c4cc(-c5ccc(Cl)cc5)n[nH]4)CC3)c2n1`, the growth inhibition was 56% (active) in test [1] and 97% (active) in test [4]. The results for the inhibition in test [2] and in test [3] were 43% and 0%, respectively. The outcome in test [5], in test [6], in test [7] and in test [8] was inactive.

`CCOc1ccc(C(=O)Nc2nonc2-c2ccc(OC)c(OC)c2)cc1`: the growth inhibition in test [1] is 42%; in test [4], 95% (active). Moreover, the inhibition in test [2] was 7%; in test [3], 5%. For the same molecule, the outcome in test [5], in test [6], in test [7] and in test [8] was inactive.

`CS(=O)(=O)c1ccc2c(c1)CCN(CCC1CCC(NC(=O)C(=Cc3ccc(Cl)cc3Cl)c3ccc(-c4ccccc4)cc3)CC1)CC2` (centres undefined): the growth inhibition was 16% in test [1] and 81% (active) in test [4]. The results for the inhibition in test [2] and in test [3] were 33% and -1%, respectively. Further, the result in test [5], in test [6], in test [7] and in test [8] was inactive.

Turning to `O=C(Nc1cccc(-c2cccc(-c3nc4ccccc4[nH]3)c2)c1)c1ccoc1`, the values for the growth inhibition in test [1] and in test [4] were 36% and 85% (active), respectively. The inhibition in test [2] was 19%; in test [3], 5%. The outcome in test [5], in test [6], in test [7] and in test [8] was inactive.

Consider `O=C(Nc1ccc2c(c1)CCNCC2)Nc1ccc2ccccc2c1`, for which the figures for the growth inhibition in test [1] and in test [4] were 23% and 84% (active), respectively. The inhibition in test [2] was -6%; in test [3], -1%. The outcome in test [5], in test [6], in test [7] and in test [8] was inactive.

For `c1ccc(COc2ccnc(NCCCOc3cccc(CN4CCCCC4)c3)c2)cc1`, the growth inhibition is 51% (active) in test [1] and 101% (active) in test [4]. Besides, the inhibition in test [2] is 22%; in test [3], -2%. The result in test [5], in test [6], in test [7] and in test [8] was inactive.

`O=C(NCCc1ccccc1)N(Cc1cccc(-c2ccc(CNC3CCCC3)cc2)c1)C1CCN(Cc2ccccc2)CC1`: the growth inhibition in test [1] was 84% (active); in test [4], 98% (active). The inhibition in test [2] is 36%; in test [3], 0%. Also, the result in test [5], in test [6], in test [7] and in test [8] was inactive.

For the molecule `Cc1ccc(Nc2nccc(NCC(O)c3cccc(C(F)(F)F)c3)n2)cc1` (centres undefined), the growth inhibition is 74% (active) in test [1] and 99% (active) in test [4]. For the same molecule, the inhibition in test [2] was 19%; in test [3], -6%. The outcome in test [5], in test [6], in test [7] and in test [8] was inactive.

As to `Cc1cccc2[nH]c(-c3ccc(-c4cccc(NC(=O)c5cncn5C)c4)s3)nc12`, the values for the growth inhibition in test [1] and in test [4] were 16% and 103% (active), respectively. In addition, the figures for the inhibition in test [2] and in test [3] were 13% and -5%, respectively. Besides, the outcome in test [5], in test [6], in test [7] and in test [8] was inactive.

With `Clc1ccc2c(NCCc3ccccc3)ccnc2c1`, the figures for the growth inhibition in test [1] and in test [4] were 99% (active) and 93% (active), respectively. Further, the results for the inhibition in test [2] and in test [3] were 31% and -3%, respectively. The result in test [5], in test [6], in test [7] and in test [8] was inactive.

Usually inhibition stands for the drop in the measured response relative to a control, in per cent.
